The nature of assay [1]: ATG_TGFb_CIS: Attagene CIS-FACTORIAL HepG2 Assay for human Transforming Growth Factor (TGF) (AID 2282967; active = hit-call score of the fitted dose curve at least 0.9, where 1 is the maximum; inactive = score below 0.9). Conditions: HepG2 Attagene CIS TGFb reporter, mRNA transcription; actives raise or lower the signal. Put shortly:
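Bidirectional fitting relative to DMSO gave the endpoint. Underlying data: reporter mRNA from HepG2 cells carrying transiently transfected cis-regulated reporter constructs, harvested 24 h after dosing and analyzed by RT-PCR and capillary electrophoresis.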

A short description of assay [2]: ATG_VDRE_CIS: Attagene CIS-FACTORIAL HepG2 Assay for human Vitamin D Receptor Element (VDRE) (AID 2282968; active = hit-call score of the fitted dose curve at least 0.9, where 1 is the maximum; inactive = score below 0.9). The note with it: HepG2 VDRE cis-reporter transcription, actives raise or lower the signal. The essentials: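 Compounds were applied for 24 h to HepG2 cells transfected with promoter-regulated reporter units. Total RNA was reverse-transcribed, and reporter amplicons were fluorescently labelled and sized by capillary electrophoresis.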

Assay [3] concerns the target Nuclear receptor subfamily 1 group I member 3 (Homo sapiens) (UniProt Q14994). The experiment in a line: ATG_CAR_TRANS: Attagene TRANS-FACTORIAL HepG2 Assay for human Constitutive Androstane Receptor (CAR) (AID 2282969).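 Also: activators raise reporter mRNA above DMSO so AC50 marks induction.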 Conditions: HepG2 Attagene TRANS-FACTORIAL CAR reporter. Put shortly: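 Transiently transfected HepG2, multiplex TRANS reporters (CAR-Gal4 chimera driving GAL4-UAS reporter). 24 h dosing. Readout: reporter transcript by RT-PCR + capillary electrophoresis, fluorescence intensity; positive direction vs DMSO.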

In assay [4] the target is Estrogen receptor (Homo sapiens) (UniProt P03372). The experiment in a line: ATG_ERa_TRANS: Attagene TRANS-FACTORIAL HepG2 Assay for human Estrogen Receptor alpha (ERa) (AID 2282970). The note with it: HepG2 Attagene TRANS ERa GAL4 reporter, mRNA. Put shortly: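 Gal4-fusion ERa transactivation, measured as reporter transcript level in transiently transfected HepG2 cells. Exposure 24 h; RT-PCR plus capillary electrophoresis with fluorescence detection.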

Assay [5] concerns the target X-box-binding protein 1 (Homo sapiens) (UniProt P17861). As to the kind of experiment: ATG_Xbp1_CIS: Attagene CIS-FACTORIAL HepG2 Assay for human X-box Binding Protein 1 (XBP1) (AID 2282972; active = hit-call score of the fitted dose curve at least 0.9, where 1 is the maximum; inactive = score below 0.9). The note with it: HepG2 XBP1 cis-element reporter, Attagene multiplex; actives raise or lower the signal. The essentials:
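Read-out: fluorescent reporter mRNA fragments resolved by capillary electrophoresis after RT-PCR. Human HepG2 liver cells carried transfected cis-promoter reporter units and were exposed to chemicals for 24 hours. Gain or loss of signal fitted relative to DMSO baseline.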

Assay [6] deals with Estrogen-related receptor gamma (Homo sapiens) (UniProt P62508). The experiment in a line: ATG_ERRg_TRANS: Attagene TRANS-FACTORIAL HepG2 Assay for human Estrogen-Related Receptor gamma (ERRg) (AID 2282977).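 Also: hits increase reporter signal over DMSO so potencies reflect activators.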 Conditions: HepG2 Attagene TRANS reporter, ERRg transactivation. Put shortly: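 Induction of reporter transcripts through a chimeric NR-Gal4 protein is quantified in transfected human HepG2 liver cells after 24 h chemical exposure, using RT-PCR with capillary electrophoresis detection and DMSO as baseline.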

For assay [7], the target named is Bile acid receptor (Homo sapiens) (UniProt Q96RI1). The experiment in a line: ATG_FXR_TRANS: Attagene TRANS-FACTORIAL HepG2 Assay for Farnesoid X Receptor (FXR) (AID 2282979).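 Also: hits raise reporter mRNA above DMSO so AC50 marks FXR activation.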 The note with it: HepG2 Attagene TRANS FXR-GAL4 reporter transcription. The essentials: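 HepG2 cells were transiently transfected with GAL4-UAS reporters driven by chimeric NR-Gal4 proteins and dosed for 24 h. Reporter mRNA was quantified by RT-PCR, fluorescent labelling, HpaI digestion and capillary electrophoresis, with gain of signal scored versus DMSO.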

Assay [8] deals with Oxysterols receptor LXR-beta (Homo sapiens) (UniProt P55055). The experiment in a line: ATG_LXRb_TRANS: Attagene TRANS-FACTORIAL HepG2 Assay for human Liver X Receptor beta (LXRb) (AID 2282981). The note with it: HepG2 Attagene TRANS GAL4-LXRb reporter, mRNA. The essentials: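 Multiplexed reporter assay, HepG2, 24 h dosing. Fluorescence of labelled RT-PCR products after capillary electrophoresis gives transcript level; positive fitting direction relative to DMSO.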

Assay [9] has as its target Hepatocyte nuclear factor 4-alpha (Homo sapiens) (UniProt P41235). As to the kind of experiment: ATG_HNF4a_TRANS: Attagene TRANS-FACTORIAL HepG2 Assay for human Hepatocyte Nuclear Factor 4 alpha (HNF4a) (AID 2282982). The note with it: HepG2 HNF4a transactivation reporter, mRNA readout. Put shortly: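 Endpoint reflects transcriptional activation of a GAL4-UAS reporter by an HNF4a-GAL4 chimera in transfected HepG2 cells, 24 h post-dosing. Fluorescence from RT-PCR products separated by capillary electrophoresis; DMSO baseline.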

Assay [10] concerns the target Nuclear receptor subfamily 4 group A member 2 (Homo sapiens) (UniProt P43354). As to the kind of experiment: ATG_NURR1_TRANS: Attagene TRANS-FACTORIAL HepG2 Assay for human Nuclear Receptor Related Protein 1 (NURR1) (AID 2282985). Conditions: HepG2 Attagene TRANS reporter, mRNA readout. Put shortly: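 Endpoint: reporter mRNA increase relative to DMSO. HepG2 cells transfected with reporter units, treated 24 h; RNA processed by RT-PCR, labelling, HpaI digestion and capillary electrophoresis.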

Assay [11] deals with Transcriptional activator Myb (Homo sapiens) (UniProt P10242). The experiment in a line: ATG_Myb_CIS: Attagene CIS-FACTORIAL HepG2 Assay for human Myeloblastosis (Myb) Proto-Oncogene Transcription Factor (AID 2282986; active = hit-call score of the fitted dose curve at least 0.9, where 1 is the maximum; inactive = score below 0.9). Conditions: HepG2 Attagene CIS-FACTORIAL Myb reporter transcription; actives raise or lower the signal. The essentials:
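Steps: transfect HepG2 with cis-regulated reporter units; dose with chemical for 24 h; isolate RNA, reverse-transcribe, PCR-amplify and FAM-label reporter sequences; digest with HpaI; resolve by capillary electrophoresis. Activity fitted in both directions relative to DMSO.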

Assay [12] has as its target Nuclear respiratory factor 1 (Homo sapiens) (UniProt Q16656). The experiment in a line: ATG_NRF1_CIS: Attagene CIS-FACTORIAL HepG2 Assay for human Nuclear Respiratory Factor 1 (NRF1) Orphan Gene (AID 2282987; active = hit-call score of the fitted dose curve at least 0.9, where 1 is the maximum; inactive = score below 0.9). The note with it: HepG2 NRF1 cis-element reporter, Attagene multiplex; actives raise or lower the signal. The essentials: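 Fluorescence intensity of labelled reporter cDNA fragments, resolved by capillary electrophoresis, served as readout for NRF1 cis-element activity. Transiently transfected HepG2 cells were dosed for 24 hours; activity in either direction was fitted against DMSO negative control.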

A short description of assay [13]: ATG_NFI_CIS: Attagene CIS-FACTORIAL HepG2 Assay for human Nuclear Factor I (NFI) (AID 2282989; active = hit-call score of the fitted dose curve at least 0.9, where 1 is the maximum; inactive = score below 0.9). Conditions: HepG2 cis-regulatory reporter, NFI response element transcription; actives raise or lower the signal. The essentials:
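Cells: human liver HepG2, transiently transfected with promoter-regulated reporter transcription units. Exposure 24 h. Detection: fluorescent RT-PCR products separated by capillary electrophoresis, normalised to DMSO negative control.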

Assay [14] is described as follows: ATG_GAL4_TRANS: Attagene TRANS-FACTORIAL HepG2 Assay for GAL4 (Internal Marker) (AID 2282976). The note with it: HepG2 Attagene TRANS GAL4 internal marker reporter. The essentials: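 Background-control readout: GAL4-UAS reporter transcript in transiently transfected HepG2 cells after 24 h compound exposure. Measured by RT-PCR, 6-FAM primer extension, HpaI digest and capillary electrophoresis; gain-of-signal fit versus DMSO.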

The target in assay [15] is Steroid hormone receptor ERR1 (Homo sapiens) (UniProt P11474). As to the kind of experiment: ATG_ERRa_TRANS: Attagene TRANS-FACTORIAL HepG2 Assay for human Estrogen-Related Receptor alpha (ERRa) (AID 2282971). The note with it: HepG2 Attagene TRANS reporter, ERRa transactivation. The essentials:
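HepG2 cells transiently transfected with GAL4-UAS reporter units and chimeric NR-Gal4 constructs; after 24 hour compound incubation, reporter mRNA quantified by RT-PCR, fluorescent labelling and capillary electrophoresis, gain of signal versus DMSO.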

The nature of assay [16]: ATG_M_19_TRANS: Attagene TRANS-FACTORIAL HepG2 Assay for M19 Transcription Factor (Internal Marker) (AID 2282974). The note with it: HepG2 Attagene TRANS-FACTORIAL M19 internal marker reporter. Put shortly:
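Cells: human HepG2, transiently transfected with multiplexed reporter transcription units. Exposure: 24 h. Detection: RT-PCR of reporter mRNA with capillary electrophoresis. Analysis: gain-of-signal vs DMSO.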

The target of assay [17] is Glucocorticoid receptor (Homo sapiens) (UniProt P04150). The experiment in a line: ATG_GR_TRANS: Attagene TRANS-FACTORIAL HepG2 Assay for human Glucocorticoid Receptor (GR) (AID 2282978).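 Also: activators score as hits since higher reporter transcript over DMSO is fitted.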 Conditions: HepG2 Attagene TRANS GR reporter, mRNA transcription. Put shortly: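 In this trans-factorial format, exogenous NR-GAL4 chimeric proteins in transfected HepG2 cells regulate GAL4-UAS reporter transcription. After 24 h treatment, reporter mRNA induction relative to DMSO is read by RT-PCR and capillary electrophoresis.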

Assay [18] has as its target Oxysterols receptor LXR-alpha (Homo sapiens) (UniProt Q13133). As to the kind of experiment: ATG_LXRa_TRANS: Attagene TRANS-FACTORIAL HepG2 Assay for human Liver X Receptor alpha (LXRa) (AID 2282980). The note with it: HepG2 Attagene TRANS reporter, LXRa transactivation. Put shortly:
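HepG2 cells transiently transfected with GAL4-UAS reporter units for chimeric NR-Gal4 proteins, exposed to chemicals for 24 h. Reporter mRNA quantified by RT-PCR and capillary electrophoresis; gain of signal fitted relative to DMSO.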

Assay [19] can be described thus: ATG_M_32_TRANS: Attagene TRANS-FACTORIAL HepG2 Assay for M32 Transcription Factor (Internal Marker) (AID 2282984). The note with it: HepG2 Attagene TRANS M32 internal marker reporter. The essentials:
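Internal-marker readout from a multiplexed transcription reporter panel. HepG2 cells were transfected with GAL4-UAS reporter units, treated 24 hours, and reporter transcript levels determined by fluorescence after RT-PCR and capillary separation.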

A short description of assay [20]: ATG_M_06_TRANS: Attagene TRANS-FACTORIAL HepG2 Assay for M06 Transcription Factor (Internal Marker) (AID 2282983). Conditions: HepG2 Attagene TRANS M06 internal marker reporter. Put shortly: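 mRNA levels of a reporter transcript, quantified as FAM fluorescence on capillary electrophoresis, served as readout. HepG2 cells expressing exogenous GAL4-chimera reporter constructs were exposed for 24 h. Gain of signal over DMSO was evaluated.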

Several values for one entry are separate records, joined by “and”; a condition that tells them apart may be missing. Equal values may be shown once. Records with an inconclusive call do not appear. Some structures have more than one record in an assay (separate samples or runs), and their calls can disagree. Activity calls are given as the source filed them. The calls were made as follows, unless noted: active = hit-call score of the fitted dose curve at least 0.9, where 1 is the maximum; inconclusive = response in the unintended direction; inactive = score below 0.9.

Chain of Estrogen-related receptor gamma (Homo sapiens) (P62508 whole entry, looked up, the tested form may be a part): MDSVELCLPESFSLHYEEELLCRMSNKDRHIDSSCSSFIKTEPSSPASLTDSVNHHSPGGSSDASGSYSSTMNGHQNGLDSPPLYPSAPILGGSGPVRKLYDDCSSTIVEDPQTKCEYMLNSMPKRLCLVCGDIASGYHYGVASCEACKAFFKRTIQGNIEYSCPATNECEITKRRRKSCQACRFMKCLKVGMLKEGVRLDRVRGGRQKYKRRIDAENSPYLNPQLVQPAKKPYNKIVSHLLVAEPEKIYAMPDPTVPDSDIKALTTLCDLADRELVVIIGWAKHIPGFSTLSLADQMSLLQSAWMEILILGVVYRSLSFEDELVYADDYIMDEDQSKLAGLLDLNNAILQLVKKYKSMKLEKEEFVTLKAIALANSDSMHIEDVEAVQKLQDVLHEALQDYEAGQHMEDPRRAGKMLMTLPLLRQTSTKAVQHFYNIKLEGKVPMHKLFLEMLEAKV
Chain of Oxysterols receptor LXR-beta (Homo sapiens) (P55055 whole entry, looked up, the tested form may be a part): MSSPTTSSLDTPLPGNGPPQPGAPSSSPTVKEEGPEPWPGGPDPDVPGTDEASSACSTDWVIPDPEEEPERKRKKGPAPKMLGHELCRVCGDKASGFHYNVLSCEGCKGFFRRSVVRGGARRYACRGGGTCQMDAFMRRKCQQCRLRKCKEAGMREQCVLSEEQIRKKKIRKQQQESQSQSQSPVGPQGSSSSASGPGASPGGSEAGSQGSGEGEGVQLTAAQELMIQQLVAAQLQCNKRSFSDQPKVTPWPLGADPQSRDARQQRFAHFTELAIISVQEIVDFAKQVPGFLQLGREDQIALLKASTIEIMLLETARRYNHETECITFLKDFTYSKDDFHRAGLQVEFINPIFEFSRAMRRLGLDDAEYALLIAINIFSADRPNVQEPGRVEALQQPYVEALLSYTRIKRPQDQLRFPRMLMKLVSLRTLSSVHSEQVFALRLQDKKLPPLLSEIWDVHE
Chain of Bile acid receptor (Homo sapiens) (Q96RI1 whole entry, looked up, the tested form may be a part): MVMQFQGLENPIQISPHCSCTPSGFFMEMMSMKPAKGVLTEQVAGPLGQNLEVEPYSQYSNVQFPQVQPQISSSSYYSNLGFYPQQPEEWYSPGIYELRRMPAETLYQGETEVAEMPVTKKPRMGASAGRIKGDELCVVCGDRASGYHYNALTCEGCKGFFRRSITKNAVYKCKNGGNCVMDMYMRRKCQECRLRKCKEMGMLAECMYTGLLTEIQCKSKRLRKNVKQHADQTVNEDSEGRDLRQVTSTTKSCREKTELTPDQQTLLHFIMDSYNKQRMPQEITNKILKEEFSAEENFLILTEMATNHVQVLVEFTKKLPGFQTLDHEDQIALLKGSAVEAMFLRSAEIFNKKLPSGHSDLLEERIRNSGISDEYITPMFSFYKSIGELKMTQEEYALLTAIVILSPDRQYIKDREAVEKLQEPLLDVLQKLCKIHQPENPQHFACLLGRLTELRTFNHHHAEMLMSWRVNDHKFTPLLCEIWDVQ
Chain of Nuclear receptor subfamily 1 group I member 3 (Homo sapiens) (Q14994 whole entry, looked up, the tested form may be a part): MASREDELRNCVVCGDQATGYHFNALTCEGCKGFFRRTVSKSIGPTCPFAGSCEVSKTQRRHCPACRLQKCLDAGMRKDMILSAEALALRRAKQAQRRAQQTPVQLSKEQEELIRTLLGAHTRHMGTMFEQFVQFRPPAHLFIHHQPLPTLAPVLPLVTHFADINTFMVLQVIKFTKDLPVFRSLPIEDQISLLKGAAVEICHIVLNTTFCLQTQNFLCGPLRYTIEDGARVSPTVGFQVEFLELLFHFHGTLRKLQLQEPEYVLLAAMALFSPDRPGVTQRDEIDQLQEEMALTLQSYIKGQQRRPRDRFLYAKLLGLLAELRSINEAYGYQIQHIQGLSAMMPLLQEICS
Chain of Transcriptional activator Myb (Homo sapiens) (P10242 whole entry, looked up): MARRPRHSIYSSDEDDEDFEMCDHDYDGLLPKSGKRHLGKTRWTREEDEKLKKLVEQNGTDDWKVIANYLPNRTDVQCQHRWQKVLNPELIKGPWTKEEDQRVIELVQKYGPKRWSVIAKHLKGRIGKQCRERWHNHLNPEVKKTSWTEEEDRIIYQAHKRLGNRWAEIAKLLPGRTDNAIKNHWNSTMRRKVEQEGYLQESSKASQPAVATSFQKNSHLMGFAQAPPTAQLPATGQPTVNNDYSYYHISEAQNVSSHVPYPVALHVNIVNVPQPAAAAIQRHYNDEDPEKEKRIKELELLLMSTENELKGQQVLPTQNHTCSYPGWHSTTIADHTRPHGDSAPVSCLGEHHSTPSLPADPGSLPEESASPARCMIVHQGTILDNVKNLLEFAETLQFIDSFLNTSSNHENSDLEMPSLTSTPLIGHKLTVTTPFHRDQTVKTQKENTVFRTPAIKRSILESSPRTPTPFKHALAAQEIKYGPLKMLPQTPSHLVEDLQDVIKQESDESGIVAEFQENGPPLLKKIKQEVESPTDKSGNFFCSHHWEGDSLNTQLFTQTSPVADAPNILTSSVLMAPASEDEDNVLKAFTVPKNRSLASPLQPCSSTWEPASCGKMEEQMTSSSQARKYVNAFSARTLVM
Chain of Oxysterols receptor LXR-alpha (Homo sapiens) (Q13133 whole entry, looked up, the tested form may be a part): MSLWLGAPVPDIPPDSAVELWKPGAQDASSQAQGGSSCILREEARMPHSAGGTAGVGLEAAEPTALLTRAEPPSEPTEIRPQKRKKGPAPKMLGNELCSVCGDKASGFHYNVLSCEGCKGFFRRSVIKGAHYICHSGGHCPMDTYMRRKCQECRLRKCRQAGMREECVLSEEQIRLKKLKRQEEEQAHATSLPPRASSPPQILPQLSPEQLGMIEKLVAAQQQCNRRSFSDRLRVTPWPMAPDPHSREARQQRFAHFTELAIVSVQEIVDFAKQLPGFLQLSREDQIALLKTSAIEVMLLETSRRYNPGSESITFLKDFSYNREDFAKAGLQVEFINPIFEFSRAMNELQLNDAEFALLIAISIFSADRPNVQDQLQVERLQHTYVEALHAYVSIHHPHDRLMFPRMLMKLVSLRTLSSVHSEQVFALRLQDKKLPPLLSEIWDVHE
Chain of Estrogen receptor (Homo sapiens) (P03372 whole entry, looked up, the tested form may be a part): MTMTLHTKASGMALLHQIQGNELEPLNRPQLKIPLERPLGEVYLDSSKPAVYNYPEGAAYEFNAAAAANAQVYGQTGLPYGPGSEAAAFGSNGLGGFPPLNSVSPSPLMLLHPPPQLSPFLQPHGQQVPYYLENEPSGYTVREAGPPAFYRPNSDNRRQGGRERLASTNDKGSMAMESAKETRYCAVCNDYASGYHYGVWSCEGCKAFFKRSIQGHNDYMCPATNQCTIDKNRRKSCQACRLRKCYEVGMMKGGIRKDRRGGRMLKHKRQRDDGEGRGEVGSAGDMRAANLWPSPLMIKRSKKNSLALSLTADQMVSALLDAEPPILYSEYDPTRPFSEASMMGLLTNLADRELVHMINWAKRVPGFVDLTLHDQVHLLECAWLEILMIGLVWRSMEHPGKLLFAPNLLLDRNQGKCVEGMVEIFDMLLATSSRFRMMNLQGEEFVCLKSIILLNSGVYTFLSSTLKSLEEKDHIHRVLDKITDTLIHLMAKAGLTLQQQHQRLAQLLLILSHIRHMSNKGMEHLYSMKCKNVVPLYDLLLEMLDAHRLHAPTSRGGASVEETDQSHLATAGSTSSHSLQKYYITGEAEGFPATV
Chain of Glucocorticoid receptor (Homo sapiens) (P04150 whole entry, looked up, the tested form may be a part): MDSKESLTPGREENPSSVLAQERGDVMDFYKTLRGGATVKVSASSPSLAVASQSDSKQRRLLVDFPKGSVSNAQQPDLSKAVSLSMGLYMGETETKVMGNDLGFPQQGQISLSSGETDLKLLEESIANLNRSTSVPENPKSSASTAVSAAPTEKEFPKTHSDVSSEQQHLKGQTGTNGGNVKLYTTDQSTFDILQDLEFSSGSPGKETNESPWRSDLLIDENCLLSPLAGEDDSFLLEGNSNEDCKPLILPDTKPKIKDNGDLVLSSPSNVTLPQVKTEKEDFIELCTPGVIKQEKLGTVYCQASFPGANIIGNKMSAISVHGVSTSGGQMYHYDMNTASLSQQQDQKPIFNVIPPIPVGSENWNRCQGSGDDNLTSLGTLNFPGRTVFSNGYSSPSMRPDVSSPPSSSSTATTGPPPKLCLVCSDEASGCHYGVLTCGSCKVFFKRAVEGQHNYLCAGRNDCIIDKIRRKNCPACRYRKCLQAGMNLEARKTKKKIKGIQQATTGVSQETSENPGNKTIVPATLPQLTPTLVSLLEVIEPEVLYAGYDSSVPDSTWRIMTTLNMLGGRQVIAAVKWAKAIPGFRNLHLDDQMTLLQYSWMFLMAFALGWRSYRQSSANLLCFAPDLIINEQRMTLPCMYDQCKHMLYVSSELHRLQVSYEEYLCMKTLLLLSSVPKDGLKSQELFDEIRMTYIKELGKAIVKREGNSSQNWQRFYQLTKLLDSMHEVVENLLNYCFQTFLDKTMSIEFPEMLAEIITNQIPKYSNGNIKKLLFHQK
Chain of X-box-binding protein 1 (Homo sapiens) (P17861 whole entry, looked up, the tested form may be a part): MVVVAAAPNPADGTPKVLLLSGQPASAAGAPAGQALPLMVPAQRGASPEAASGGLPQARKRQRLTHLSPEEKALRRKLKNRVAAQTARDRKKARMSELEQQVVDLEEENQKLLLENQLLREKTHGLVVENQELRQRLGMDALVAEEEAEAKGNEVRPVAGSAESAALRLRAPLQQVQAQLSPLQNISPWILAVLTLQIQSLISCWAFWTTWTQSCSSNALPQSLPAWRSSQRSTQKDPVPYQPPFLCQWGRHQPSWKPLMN
Chain of Nuclear respiratory factor 1 (Homo sapiens) (Q16656 whole entry, looked up, the tested form may be a part): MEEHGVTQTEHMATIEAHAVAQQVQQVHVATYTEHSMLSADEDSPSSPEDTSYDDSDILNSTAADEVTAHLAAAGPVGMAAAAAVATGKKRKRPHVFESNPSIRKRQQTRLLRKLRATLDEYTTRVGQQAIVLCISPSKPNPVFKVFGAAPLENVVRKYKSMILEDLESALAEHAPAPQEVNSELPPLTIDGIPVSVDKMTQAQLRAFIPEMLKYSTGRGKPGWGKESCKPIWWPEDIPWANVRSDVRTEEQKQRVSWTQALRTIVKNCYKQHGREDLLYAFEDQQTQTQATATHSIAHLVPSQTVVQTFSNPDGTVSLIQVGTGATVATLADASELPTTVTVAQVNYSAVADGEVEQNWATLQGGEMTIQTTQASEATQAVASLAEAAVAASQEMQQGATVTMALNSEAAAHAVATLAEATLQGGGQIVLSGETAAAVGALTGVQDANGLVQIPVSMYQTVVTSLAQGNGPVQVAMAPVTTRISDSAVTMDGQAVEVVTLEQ

With `Cc1nccn1-c1ccc(Sc2cccc(C3(C(N)=O)CCOCC3)c2)cc1`, the result in assay [1], in [3], in assay [4], in assay [6], in [7] and in assay [8] was inactive. Also, the call in [9], in assay [11] and in assay [12] was inactive. Besides, the half-maximal activity concentration (AC50) in [2] was 4.16 µM (active); in assay [5] it was 1.57 µM (active); in [10], 14.3 µM (active); in assay [13] it was 2.39 µM (active).

For `Cn1cc[nH]c1=S`, the molecule was called inactive in assay [1], in [2], in [5], in assay [14], in [10] and in [11]. For the same molecule, the outcome in [12] and in assay [13] was inactive.

As for `FC(F)=C(F)C(F)(F)C(F)(F)C(F)(F)C(F)(F)C(F)(F)C(F)(F)F`, the result in [1], in [2], in assay [3], in assay [4], in [15] and in assay [5] was inactive. The molecule was classed as inactive in assay [16], in [14], in [6], in [17], in [7] and in assay [18]. The result in [19], in assay [10], in assay [11], in assay [12] and in assay [13] was inactive. The AC50 in assay [4] is 12.9 µM (active).

In the case of `OCc1c[nH]c2ccccc12`, the result in assay [1], in assay [3], in assay [15], in assay [5], in assay [16] and in [14] was inactive. Moreover, the molecule was called inactive in [6], in assay [7], in [18], in [8], in assay [9] and in assay [10]. Further, the call in [11], in [12] and in assay [13] was inactive. Moreover, the AC50 was 5.36 µM (active) [middle of 5 runs] in [4]; 18.8 µM (active) and 14.4 µM (active) in assay [10]; 27.2 µM (active) in [12].

With `O=S(=O)(O)CCC(F)(F)C(F)(F)C(F)(F)C(F)(F)C(F)(F)C(F)(F)F`, the call in [1], in assay [3], in [4], in assay [15], in assay [5] and in [16] was inactive. Further, the result in assay [14], in assay [6], in assay [17], in assay [7], in [18] and in [8] was inactive. Also, the result in assay [9], in assay [20], in assay [10], in [11], in assay [12] and in assay [13] was inactive.

Turning to `CCCCCOC(C)=O`, the result in assay [1], in [3], in [5], in assay [16], in assay [17] and in [10] was inactive. Besides, the result in [11], in [12] and in assay [13] was inactive.

As to `CCOc1ccc2[nH]cc(C(=O)NCc3ccccc3)c(=O)c2n1`, the call in [1], in assay [3], in assay [4], in [5], in assay [14] and in assay [6] was inactive. In addition, the call in assay [9], in assay [10], in [11], in assay [12] and in [13] was inactive.

As to `CCc1cccc(CC)c1N`, the call in assay [1], in assay [3], in assay [4], in assay [5], in assay [14] and in assay [17] was inactive. The result in assay [9], in assay [10], in [11], in assay [12] and in [13] was inactive.

What is called AC50 is the midpoint of the concentration-response curve, whichever way the signal moves.

Source of the values: PubChem BioAssay (EPA / NIEHS).
